# Laboratory results reported in ChEMBL document CHEMBL1157539, “Thousands of chemical starting points for antimalarial lead identification” (Nature, 2010).
# How the values were obtained:
# Assay type in all cases: functional
# Plasmodium falciparum [1] = experiment: GSK_TCMDC: Inhibition of Plasmodium falciparum 3D7 in whole red blood cells, using parasite LDH activity as an index of growth. Test compounds present at 2uM
# Plasmodium falciparum [2] = experiment: GSK_TCMDC: Inhibition of Plasmodium falciparum Dd2 in whole red blood cells, using parasite LDH activity as an index of growth. Test compounds present at 2uM
# HepG2 = experiment: GSK_TCMDC: Percent inhibition of human HepG2 cell line. Test compounds present at 10uM.
Structure (SMILES),Inhibition (Plasmodium falciparum [1]),Inhibition (Plasmodium falciparum [2]),Inhibition (HepG2)
CNc1ccc(CNCc2ccc(-c3ccc(-c4nc5cc(C(F)(F)F)ccc5[nH]4)s3)cc2)cc1.O=C(O)C(F)(F)F,100%,97%,44%
O=c1cc(NCCCNCc2cccc3c2OC(F)(F)O3)[nH]c2ccccc12,88%,15%,4%
CCN(CC1CCN(CC2(O)CCOCC2)CC1)c1cc(C)nc(Nc2ccc(Cl)cc2)n1,100%,99%,34%
O=C(/C=C/c1ccc(Cl)c(Cl)c1)NCCCCCN1CCC(NC(=O)Nc2ccc(OC(F)F)cc2)CC1,100%,18%,33%
COc1ccc(-c2ccccc2CNc2nc(NCCc3ccc(O)cc3)nc(N3CCNCC3)n2)cc1.O=C(O)C(F)(F)F,86%,3%,48%
Cc1cc(N[C@@H](Cc2ccccc2)C(=O)Nc2ccccc2)nc(NCC2CCCCC2)n1.O=C(O)C(F)(F)F,98%,55%,12%
O=C(Nc1ccc(-c2nc3ccccc3[nH]2)cc1)c1ccc(S(=O)(=O)N2CCCCCC2)cc1,97%,21%,8%
O=C(CSc1nn(-c2ccccc2)c(=S)s1)c1c[nH]c2ccccc12,93%,68%,0%
O=C(NCCc1cccc(Cl)c1Cl)c1cnc(N2CCN(c3ccncc3)CC2)c(Cl)c1.O=C(O)C(F)(F)F,100%,99%,47%
O=C(Nc1ccc(Cn2ncc(N3CCCNCC3)c(Cl)c2=O)cc1)Nc1cc(C(F)(F)F)cc(C(F)(F)F)c1.O=C(O)C(F)(F)F,100%,29%,25%
CS(=O)(=O)Cc1ccc(Nc2nccc(-c3c(-c4cccc(NC(=O)c5c(F)cccc5F)c4)nn4ccccc34)n2)cc1,99%,75%,78%
N#Cc1cccc(NC(=O)Nc2cccc(-c3ccc(-c4nc5cc(C(F)(F)F)ccc5[nH]4)cc3)c2)c1,100%,99%,54%
O=C(Cn1c(CCc2cccc(F)c2F)nc(=O)c2ccccc21)N(CCCN1CCCCC1)Cc1ccc(-c2ccc(C(F)(F)F)cc2)cc1.O=C(O)C(O)C(O)C(=O)O,100%,94%,100%
Cl.O=[N+]([O-])c1ccc(-c2nc3cc(C4=NC5CCCCC5N4)ccc3[nH]2)cc1 (centres undefined),100%,30%,0%
Cl.O=C1CSc2ccc(CNC3CCN(CCc4c(Cl)cnc5ccc(F)cc45)CC3)nc2N1,98%,52%,21%
C[C@@H]1CC[C@H](NC(=O)[C@H](CC2CCCC2)NC(=O)N2CCNCC2)C(=O)CN1S(=O)(=O)c1ccccn1.O=C(O)C(F)(F)F,84%,19%,5%
O=C(Nc1ccc(OC2CCN(Cc3ccsc3)C2)c(Cl)c1)c1ccco1.O=C(O)C(F)(F)F (centres undefined),93%,96%,0%
Cc1cc(N[C@@H](Cc2ccccc2)C(=O)NCc2cccs2)nc(NCCc2cccnc2)n1.O=C(O)C(F)(F)F,84%,38%,10%
Cc1nc(N)nc(N)c1OCc1ccc(Cl)c(Cl)c1.Cl,97%,5%,14%
Cn1cncc1CCN(Cc1ccc(-c2ccc(C(F)(F)F)cc2)cc1)C(=O)Cn1c(SCc2cccc(F)c2F)cc(=O)c2ccccc21,99%,90%,24%
Cc1ccccc1C1CCN(C2CCC(NC(=O)c3cc(-c4ccc(Cl)cc4)cs3)CC2)CC1 (centres undefined),100%,100%,99%
COc1ccc(C(C(=O)NC2CCN(C[C@H](O)c3ccnc4ccc(OC)cc34)CC2)N2CCN(Cc3ccccc3)CC2)cc1 (some centres undefined),100%,72%,18%
CCN(CCCN1CCCCC1)c1cc(C)nc(Nc2ccc(Br)cc2F)n1.O=C(O)C(F)(F)F,95%,24%,32%
CN1CCc2cc(NS(=O)(=O)c3ccc(-c4ccc(Cl)cc4)cc3)c(OCCCN3CCCCC3)cc2CC1.Cl,100%,100%,91%
COc1ccc(CNCc2ccccc2)cc1-c1ccc(S(=O)(=O)NCCN2CCCC2)c(F)c1.O=C(O)C(F)(F)F,87%,42%,29%
Cc1cc(N[C@@H](CC(C)C)C(=O)Nc2ccccc2)nc(NCCc2ccc(F)cc2)n1.O=C(O)C(F)(F)F,100%,94%,8%
OC(CNC1CCCCC1)Cn1c2ccc(I)cc2c2cc(I)ccc21 (centres undefined),100%,93%,10%

Structure (SMILES),Inhibition (Plasmodium falciparum [1]),Inhibition (Plasmodium falciparum [2]),Inhibition (HepG2)
CCC[C@@H]([C@@H](CC1CCCCC1)C(=O)N[C@H](C(=O)Nc1nccs1)C(C)(C)SCCNC(=O)OCc1ccccn1)N(O)C=O,99%,96%,17%
CC(C)C[C@@H](/C=N/N1CCOC1=O)NC(=O)[C@H](CC(C)C)NC(=O)c1ccc(F)cc1,85%,72%,1%
Cc1[nH]c(C)c(-c2ccc(-c3ccc(Cl)cc3)cc2)c(=O)c1Cl,96%,96%,0%
NC1CCN(c2nc(NCCc3ccc(O)cc3)nc(NCc3ccccc3-c3ccccc3)n2)CC1.O=C(O)C(F)(F)F,99%,32%,14%
CC(C)(C)c1ccc(CNC(=O)/C=C/c2ccc(CNC3CCNCC3)cc2)cc1,96%,21%,6%
O=C(Nc1ccc(Cl)c(Cl)c1)N(Cc1ccccc1Br)C1CCNCC1,96%,8%,13%
CC(COc1ccc2c(c1)OC(C)(C)CC2c1ccccc1)NCC(O)c1cccc(Cl)c1.Cl (centres undefined),98%,96%,1%
COc1ccc(CNCc2ccc(-c3cccc(-c4nc5cc(F)ccc5[nH]4)c3)cc2)cc1.O=C(O)C(F)(F)F,100%,94%,33%
Cc1ccc(NC(=O)c2ccc(N3CCC(c4ccccc4C)CC3)nc2)cc1.O=C(O)C(F)(F)F,83%,72%,49%
CC(C)N1CCC(N(Cc2ccc(-c3ccc(Cl)cc3)cc2)C(=O)Cn2c(CCc3cccc(F)c3F)nc(=O)c3ccccc32)CC1.O=C(O)C(O)C(O)C(=O)O,86%,70%,61%
Nc1nccc2ccc(-c3ccc(OCc4ccccc4)cc3)cc12.O=C(O)C(F)(F)F,100%,67%,40%
COc1ccc2nccc([C@@H](O)CN3CCC(NC(=O)C(c4ccsc4)N4CCN(c5ccccc5OC)CC4)CC3)c2c1 (some centres undefined),95%,50%,11%
COc1ccccc1C1CCN(C2CCC(NC(=O)/C=C/c3cc(F)cc(C(F)(F)F)c3)CC2)CC1 (centres undefined),98%,57%,92%
Br.CCC1N=C(N)N=C(N)N1OCCCOc1c(Cl)cc(Cl)cc1Cl (centres undefined),95%,96%,67%
Cc1cc(C2NC(=O)c3ccccc3N2)c(C)n1-c1ccc2c(c1)OCO2 (centres undefined),86%,85%,13%
C=CCC(CC=C)N1C(=O)C(c2ccccc2)(c2ccccc2)N=C1N.O=CO,98%,97%,35%
CN1CCC(c2nc(N)no2)C1.O=C(O)C(=O)O (centres undefined),95%,2%,15%
O=C(NC1CCN(Cc2ccccc2)CC1)c1ccc(-c2nc3cc(F)c(F)cc3[nH]2)s1,100%,97%,6%
COc1ccc(NC(=O)c2csc(-c3cc(NC(=O)c4ccnc(N5CCCC5)c4)ccc3C)c2)cc1N1CCN(C)CC1.O=C(O)C(F)(F)F,100%,80%,4%
Cc1cc(N)c2cc(NC(=O)c3cccc(C(=O)Nc4ccc5nc(C)cc(N)c5c4)c3)ccc2n1.Cl,94%,92%,9%
COc1cccc(OC2CCN(C(=O)c3ccc(-c4ccc(N5CCCC5=O)cc4C)cc3)CC2)c1,85%,80%,42%
CCNc1cc(C)nc(Nc2ccc(NC(=O)c3ccccc3Cl)cc2)n1,100%,52%,48%
CN(Cc1ccncc1)C(Cc1ccccc1)C1CCN(Cc2ccc(O)c(Cl)c2)CC1 (centres undefined),96%,97%,22%
Cc1ccc(NC(=O)c2cccc(CN3CCCN(Cc4cccc(O)c4)CC3)c2)cc1F.O=C(O)C(F)(F)F,99%,45%,20%
Cl.O=C(Nc1cc(Cl)cc(Cl)c1)c1cnn(-c2ccc(F)cc2)c1C1CCNCC1,90%,0%,13%
CC(C)N(Cc1cnc(N)c(C#N)n1)c1ccc(Cl)c(Cl)c1,97%,63%,0%
